# Reference: PubChem BioAssay (NCATS)
# Inconclusive results are not listed. This is one part of the list. A call without a number means that no potency is given here. Activity calls are given as the source filed them. Unless noted, calls come from the whole dose curve; as a rule, active = well fitted curve in the direction sought with a large enough effect; inconclusive = small, poorly fitted or top-dose-only effect, or another doubt; inactive = no such curve, though single readings can be large; an effect the other way counts as inactive or inconclusive.
# Experiments:
# [1] = biological target: Cytochrome P450 3A4 (Homo sapiens) (UniProt P08684); assay: qHTS Assay for Activators of Cytochrome P450 3A4 (AID 885); note: nearly all actives have a fitted effect of over 65% in size
# Procedure, shortened: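 Steps: enzyme/substrate mix dispensed; compound added, 10 min RT; NADPH regeneration solution added, 60 min RT; luciferin detection buffer stops reaction; 20 min later luminescence measured.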
# [2] = biological target: Calcium and integrin-binding protein 1 (Homo sapiens) (UniProt Q99828); assay: Primary qHTS for Identification of Calcium Integrin Binding Protein 1 (CIB1) Competitor (AID 1508620);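 note: GST tagged CIB1 binding a fluorescein labelled alphaIIb integrin peptide tracer; top concentration of the series differs between compounds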
# Procedure, shortened: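 CIB1-GST (1 uM final) and compound incubated 15 min at room temperature before adding FITC-alphaIIb peptide tracer (100 nM final). Competition for binding read by fluorescence polarization (ex 480, em 540) after another 15 min at room temperature.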
# [3] = qHTS profiling for inhibitors of Plasmodium falciparum (DD2) proliferation (AID 743323; call rule not given here); conditions: lower = more inhibition; at 28.7 µM (top of the series)
# Procedure, shortened: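 1536-well qHTS; infected RBCs 0.3% parasitemia/2.5% Hct final; cpd 72 h 37 C 5% CO2; lysis buffer + SYBR Green I, o/n RT dark; FI 485/535; norm. to 0.29 uM artemisinin and DMSO, plate-stack corrected.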
# [4] = qHTS profiling for inhibitors of Plasmodium falciparum (HB3) proliferation (AID 743324); conditions: Plasmodium falciparum HB3 blood-stage proliferation; at 28.7 µM (top of the series)
# Procedure, shortened: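 P. falciparum HB3 grown in erythrocytes (0.3% parasitemia, 2.5% hematocrit final) with compound for 72 h at 37 C, 5% CO2. Parasite DNA detected by SYBR Green after saponin/triton lysis overnight; normalized to 0.29 uM artemisinin and DMSO.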
# [5] = Counterscreen qHTS for small molecule stabilizers of the endoplasmic reticulum resident proteome: GLuc-NoTag assay (AID 1508627); note: potency is the fitted concentration of half-maximal effect
# Procedure, shortened: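 Luminescence of Gaussia luciferase secreted into the medium (coelenterazine, 0.07x final, unlysed cells) was the read-out. Human SH-SY5Y neuroblastoma cells constitutively secreting untagged GLuc received compound for 19 h, then 100 nM thapsigargin for 4 h.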
# [6] = biological target: Cytochrome P450 3A4 (Homo sapiens) (UniProt P08684); assay: qHTS Assay for Inhibitors and Substrates of Cytochrome P450 3A4 (AID 884); note: nearly all actives have a fitted effect of over 50% in size; note: potency is the fitted concentration of half-maximal effect
# Procedure, shortened: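 20 nM human CYP3A4 with 25 uM Luciferin-PPXE (at KM) in 200 mM KPO4, preincubated 10 min with compound; NADPH regeneration started a 60 min RT reaction. Luciferin detected by luminescence, normalized to 57 uM ketoconazole as full inhibition.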
# [7] = qHTS profiling of the MIPE4 collection as inhibitors of Plasmodium falciparum (3D7) proliferation (AID 743344; call rule not given here); conditions: P. falciparum 3D7 in erythrocytes, SYBR Green DNA fluorescence, 72 h; at 28.5 µM (top of the series)
# Procedure, shortened: (§1)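 Erythrocytes infected with P. falciparum (0.3% parasitemia, 2.5% hematocrit) incubated with compounds 72 h at 37 C, 5% CO2. Lysis with saponin/Triton buffer containing SYBR Green I, overnight at room temperature in the dark; DNA fluorescence (485/535 nm) normalised to 0.29 uM artemisinin and DMSO.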
# [8] = qHTS profiling of the MIPE4 collection as inhibitors of Plasmodium falciparum (DD2) proliferation (AID 743345; call rule not given here); conditions: P. falciparum Dd2 in erythrocytes, SYBR Green DNA, 72 h; at 28.5 µM (top of the series)
# Procedure, shortened: as §1
# [9] = qHTS profiling of the MIPE4 collection as inhibitors of Plasmodium falciparum (DD2) proliferation (Rep 2) (AID 743346; call rule not given here); conditions: P. falciparum Dd2 in erythrocytes, SYBR Green DNA, 72 h; at 28.5 µM (top of the series)
# Procedure, shortened: as §1
# [10] = qHTS profiling of the MIPE4 collection as inhibitors of Plasmodium falciparum (HB3) proliferation (AID 743347; call rule not given here); conditions: P. falciparum HB3 in erythrocytes, SYBR Green DNA, 72 h; at 28.5 µM (top of the series)
# Procedure, shortened: as §1
# [11] = Confirmatory qHTS for small molecule stabilizers of the endoplasmic reticulum resident proteome: Secreted ER Calcium Modulated Protein (SERCaMP) assay (AID 1508628);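 note: SH-SY5Y cells given compound 16 h then thapsigargin 100 nM for 4 h; nearly all actives have a fitted effect of over 40% in size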
# Procedure, shortened: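 We seeded SH-SY5Y-GLuc-SERCaMP cells, added compounds (three concentrations in the primary run, eleven up to 76.6 uM in confirmation), incubated 16 h, depleted ER calcium with thapsigargin, and read luciferase 4 h later.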
# [12] = biological target: Ubiquitin carboxyl-terminal hydrolase 2 (Homo sapiens) (UniProt O75604); assay: qHTS for Inhibitors of Ubiquitin-specific Protease USP2a Using CHOP2 as the Reporter: K484 Substrate (AID 652173);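 note: cleavage of internally quenched K48 di-ubiquitin substrate measured as rising fluorescence over time; potency is the fitted concentration of half-maximal effect; nearly all actives have a fitted effect of over 70% in size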
# Procedure, shortened: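 USP2 (dispensed at 5 nM) was pinned with compounds, then DiUb K48 internally quenched fluorescent substrate (dispensed at 100 nM) was added. The buffer was 20 mM Tris pH 8, 2 mM beta-mercaptoethanol and 0.05% CHAPS. Cleavage was read kinetically as rising fluorescence, Ex 525/Em 598.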
# [13] = biological target: DNA polymerase kappa (Homo sapiens) (UniProt Q9UBT6); assay: qHTS for Inhibitors of Polymerase Kappa: Confirmatory Assay for Cherry-picked Compounds (AID 720501); conditions: purified Pol-kappa, fluorescent strand-displacement substrate; note: potency is the fitted concentration of half-maximal effect
# Procedure, shortened: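 Strand-displacement fluorescence read-out: TAMRA reporter released from a BHQ-2-quenched template, measured at 525/598 nm over a 10 min kinetic window. Substrate was 50 nM final; enzyme was 10 nM Pol-kappa, preincubated 15 min at room temperature with compound.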
# Calcium and integrin-binding protein 1 (Homo sapiens), sequence (Q99828 whole entry, looked up): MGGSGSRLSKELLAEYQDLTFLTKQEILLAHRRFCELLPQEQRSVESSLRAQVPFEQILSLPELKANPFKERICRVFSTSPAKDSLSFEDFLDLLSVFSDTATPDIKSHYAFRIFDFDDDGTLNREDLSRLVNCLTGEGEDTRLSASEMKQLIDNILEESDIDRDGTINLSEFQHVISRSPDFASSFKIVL
# Cytochrome P450 3A4 (Homo sapiens), sequence (P08684 whole entry, looked up): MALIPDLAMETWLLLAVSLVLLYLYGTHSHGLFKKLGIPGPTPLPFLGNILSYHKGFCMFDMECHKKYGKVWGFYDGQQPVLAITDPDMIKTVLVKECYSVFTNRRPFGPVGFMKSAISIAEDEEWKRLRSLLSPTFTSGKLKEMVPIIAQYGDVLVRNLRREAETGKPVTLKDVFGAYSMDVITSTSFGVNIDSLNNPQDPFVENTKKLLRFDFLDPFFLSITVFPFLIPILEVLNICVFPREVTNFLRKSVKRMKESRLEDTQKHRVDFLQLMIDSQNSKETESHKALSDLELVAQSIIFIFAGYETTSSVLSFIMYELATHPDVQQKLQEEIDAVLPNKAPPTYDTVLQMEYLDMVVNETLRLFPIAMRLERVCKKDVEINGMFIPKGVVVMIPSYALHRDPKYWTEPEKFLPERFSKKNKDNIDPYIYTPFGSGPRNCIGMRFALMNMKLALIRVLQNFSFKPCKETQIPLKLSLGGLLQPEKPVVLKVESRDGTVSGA
# Ubiquitin carboxyl-terminal hydrolase 2 (Homo sapiens), sequence (O75604 whole entry, looked up): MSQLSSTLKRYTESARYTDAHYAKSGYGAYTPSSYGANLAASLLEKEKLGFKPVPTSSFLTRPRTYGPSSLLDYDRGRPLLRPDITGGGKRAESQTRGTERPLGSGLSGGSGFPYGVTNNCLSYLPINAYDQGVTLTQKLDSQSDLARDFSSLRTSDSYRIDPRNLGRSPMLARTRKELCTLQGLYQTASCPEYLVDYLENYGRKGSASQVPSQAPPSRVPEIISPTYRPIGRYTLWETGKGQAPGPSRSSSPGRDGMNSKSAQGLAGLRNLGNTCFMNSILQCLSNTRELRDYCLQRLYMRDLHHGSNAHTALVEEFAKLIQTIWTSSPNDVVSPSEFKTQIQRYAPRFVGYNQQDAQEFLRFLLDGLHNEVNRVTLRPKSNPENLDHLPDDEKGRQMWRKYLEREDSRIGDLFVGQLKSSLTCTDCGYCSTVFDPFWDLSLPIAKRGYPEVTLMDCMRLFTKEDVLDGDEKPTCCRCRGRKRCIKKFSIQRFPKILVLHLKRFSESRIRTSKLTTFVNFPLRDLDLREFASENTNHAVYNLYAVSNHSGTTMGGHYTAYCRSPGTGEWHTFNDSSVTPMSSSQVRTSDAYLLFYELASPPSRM
# DNA polymerase kappa (Homo sapiens), sequence (Q9UBT6 whole entry, looked up): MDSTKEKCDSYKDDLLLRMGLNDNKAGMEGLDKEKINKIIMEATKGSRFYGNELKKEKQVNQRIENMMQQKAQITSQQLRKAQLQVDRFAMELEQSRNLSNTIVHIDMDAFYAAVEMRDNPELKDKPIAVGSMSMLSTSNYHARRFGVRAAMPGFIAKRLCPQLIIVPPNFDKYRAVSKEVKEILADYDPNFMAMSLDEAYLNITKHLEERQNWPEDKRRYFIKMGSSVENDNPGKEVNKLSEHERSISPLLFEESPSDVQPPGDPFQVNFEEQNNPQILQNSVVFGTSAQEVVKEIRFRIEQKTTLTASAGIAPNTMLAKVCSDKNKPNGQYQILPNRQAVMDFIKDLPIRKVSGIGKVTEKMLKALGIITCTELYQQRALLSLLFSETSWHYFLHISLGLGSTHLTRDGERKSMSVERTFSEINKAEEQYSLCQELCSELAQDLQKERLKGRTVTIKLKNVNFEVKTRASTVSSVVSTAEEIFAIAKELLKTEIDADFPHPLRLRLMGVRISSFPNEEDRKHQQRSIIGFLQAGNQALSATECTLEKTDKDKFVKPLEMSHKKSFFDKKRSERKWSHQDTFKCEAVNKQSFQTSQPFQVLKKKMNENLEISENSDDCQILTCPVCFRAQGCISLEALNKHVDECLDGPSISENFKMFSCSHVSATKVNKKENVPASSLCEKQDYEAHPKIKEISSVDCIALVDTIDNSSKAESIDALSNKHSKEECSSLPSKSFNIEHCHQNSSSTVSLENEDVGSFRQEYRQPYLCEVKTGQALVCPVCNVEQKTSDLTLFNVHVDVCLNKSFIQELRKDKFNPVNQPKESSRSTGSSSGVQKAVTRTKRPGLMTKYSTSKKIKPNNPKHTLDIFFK
structure (smiles),measurement,setting,value
CCCCNc1nc(C)nc2c1nc(-c1ccccc1)n2CCCN(C)C,Potency,[1],inactive
same,Potency,[2],inactive
N[C@@H](Cc1ccc(O[S+](=O)([O-])c2cccc3cccnc23)cc1)C(=O)N1CCN(c2ccccc2)CC1,"activity, percent of control",[3],1%
same,"remaining proliferation (% of control), lower = more inhibition",[4],0.538%
same,Potency,[2],inactive
O=C([C@H](Cc1ccc(O[S+](=O)([O-])c2cccnc2)cc1)N[S+](=O)([O-])c1cccc2cnccc12)N1CCN(c2ccccc2)CC1,"activity, percent of control",[3],4.11%
same,"remaining proliferation (% of control), lower = more inhibition",[4],0.563%
same,Potency,[2],inactive
CC(C)(C)OC(=O)N[C@@H](Cc1ccc(O[S+](=O)([O-])c2cccc3cnccc23)cc1)C(=O)N1CCN(c2ccccc2)CC1,"activity, percent of control",[3],-0.0871%
same,"remaining proliferation (% of control), lower = more inhibition",[4],-0.489%
same,Potency,[2],inactive
O=C(NCCN1CCCC1)[C@H](Cc1ccc(OS(=O)(=O)c2cccc3cnccc23)cc1)NS(=O)(=O)c1cccc2cnccc12,"activity, percent of control",[3],49.2%
same,"remaining proliferation (% of control), lower = more inhibition",[4],1.37%
same,Potency,[2],inactive
O=C(Nc1ncccn1)c1ccc([N+](=O)[O-])o1,Potency,[5],inactive
CNC1CCC(N(Cc2ccc(OC)c(-c3ccc(C#N)cc3)c2)C(=O)c2sc3ccccc3c2Cl)CC1 (stereo not drawn),"activity, percent of control",[3],-0.637%
same,"remaining proliferation (% of control), lower = more inhibition",[4],-1.57%
same,Potency,[2],inactive
CCCn1c(-c2ccc(F)cc2)nc2c(NCCN3CCOCC3)nc(C)nc21,Potency,[6],7.94 µM (active)
same,Potency,[1],inactive
same,Potency,[2],inactive
COc1c2c(c(C(=O)/C=C/C(C)=C/c3ccccc3)c3c1OCO3)CCN(C)C2,Potency,[5],inactive
O=C([C@H](Cc1ccc(O[S+](=O)([O-])c2cccc3cnccc23)cc1)N[S+](=O)([O-])c1cccc2cnccc12)N1CCN(Cc2ccccc2)CC1,"parasite growth, % of DMSO control",[7],4.76%
same,"parasite growth remaining, % of DMSO control (lower = more inhibition)",[8],6.64%
same,"parasite growth, % of control (lower = inhibition)",[9],19.3%
same,"growth, % of control",[10],5.19%
same,Potency,[2],inactive
COc1cccc(CN2CCN(C(=O)c3ccc(-c4ccccc4)cc3)CC2)c1,Potency,[5],inactive
same,Potency,[11],inactive
COc1cc(CN2CCN(C(=O)c3ccc(-c4ccccc4)cc3)CC2)cc(OC)c1OC,Potency,[5],inactive
same,Potency,[11],inactive
COc1cc(OC)cc(C(=O)N2CCN(Cc3ccccc3C(F)(F)F)CC2)c1,Potency,[5],inactive
same,Potency,[11],inactive
O=C(Nc1nc(-c2ccccc2)cs1)c1ccccc1Cl,Potency,[12],13.7 µM (active)
same,Potency,[2],inactive
COC(=O)[C@H](Cc1ccc(O[S+](=O)([O-])c2cccc3cnccc23)cc1)N(C)[S+](=O)([O-])c1ccc2cnccc2c1,"activity, percent of control",[3],3.76%
same,"remaining proliferation (% of control), lower = more inhibition",[4],0.837%
same,Potency,[2],inactive
CCN(CC)CCCCn1c(-c2ccccc2)nc2c(N3CCOCC3)nc(C)nc21,Potency,[1],inactive
same,Potency,[2],inactive
O=C(c1ccccc1)N1CCN(Cc2cccc(Oc3ccccc3)c2)CC1,Potency,[5],inactive
CCCn1c(C)nc2c(NCCN3CCCCC3)nc(C)nc21,Potency,[6],inactive
same,Potency,[2],inactive
COc1ccc(C2=Nn3c(nnc3-c3ccccc3OC)SC2)cc1OC1CCCC1,Potency,[13],4.23 µM (active)
same,Potency,[2],inactive
Cc1nc(NC2CCCCC2)c2nc(-c3ccccc3)n(CC3CCN(C)CC3)c2n1,Potency,[6],inactive
same,Potency,[2],inactive
Cc1ccc(NS(=O)(=O)c2ccccc2C(=O)Nc2nc(-c3ccccc3)cs2)cc1,Potency,[12],3.43 µM (active)
same,Potency,[2],inactive
COc1cc2c(cc1OC)[C@H](C)N(CC1C(=O)O[C@@H]3C[C@@]4(C)CCC[C@H](C)[C@@]45OC5[C@H]13)CC2 (stereo partly drawn),Potency,[5],35.5 µM (active)
CN1CCN(C(=O)[C@H](Cc2ccc(O[S+](=O)([O-])c3cccc4cnccc34)cc2)N[S+](=O)([O-])c2cccc3cnccc23)CC1,"activity, percent of control",[3],9.98%
same,"remaining proliferation (% of control), lower = more inhibition",[4],5.8%
same,Potency,[2],inactive
